# Bioassay records from PubChem.
# The list is not random: actives were taken first. Their share in the collection is about 7.5%.
# TSHR antagonist = Antagonists of the Thyroid Stimulating Hormone Receptor: HTS campaign; activity change, negative = inhibition, % at 11.5 µM; TSHR-expressing cells, TSH-stimulated cAMP HTRF, 2 h; hits give low values; actives 0.2% (n = 330,000);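 active = activity change below a set negative limit, meaning inhibition stronger than a set level, cut at about -70% in these data; inconclusive = activity change between two set negative limits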
# Target sequence (P16473 whole entry, looked up): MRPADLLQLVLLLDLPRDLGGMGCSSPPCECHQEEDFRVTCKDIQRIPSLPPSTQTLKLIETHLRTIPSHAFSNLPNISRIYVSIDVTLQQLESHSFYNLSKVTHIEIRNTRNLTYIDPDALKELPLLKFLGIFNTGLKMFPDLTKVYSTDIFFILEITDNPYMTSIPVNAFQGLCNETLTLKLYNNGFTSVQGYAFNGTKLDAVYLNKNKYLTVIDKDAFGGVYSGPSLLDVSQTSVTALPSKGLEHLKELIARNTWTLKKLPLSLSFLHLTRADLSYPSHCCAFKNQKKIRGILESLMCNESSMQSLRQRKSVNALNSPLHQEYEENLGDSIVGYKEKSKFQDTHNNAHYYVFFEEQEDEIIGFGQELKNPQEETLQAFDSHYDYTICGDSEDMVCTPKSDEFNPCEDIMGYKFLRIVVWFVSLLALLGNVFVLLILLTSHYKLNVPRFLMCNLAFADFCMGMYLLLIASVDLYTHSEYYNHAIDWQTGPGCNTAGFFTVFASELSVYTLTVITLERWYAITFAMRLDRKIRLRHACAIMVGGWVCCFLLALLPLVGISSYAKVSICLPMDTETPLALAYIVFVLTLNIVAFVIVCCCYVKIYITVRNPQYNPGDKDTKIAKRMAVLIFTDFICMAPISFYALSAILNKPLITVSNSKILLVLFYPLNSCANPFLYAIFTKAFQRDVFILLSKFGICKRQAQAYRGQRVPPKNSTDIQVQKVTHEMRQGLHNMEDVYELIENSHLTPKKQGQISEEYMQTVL
#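 Freshly harvested TSHR cells receive pin-tooled compound, then EC80 TSH at 4nM final. After 2 hours at 37 deg C, antibody in lysis buffer and cAMP-d2 are added; 30 minutes at ambient temperature precede the HTRF read.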
# ELG1 repair inh = qHTS screen for small molecules that inhibit ELG1-dependent DNA repair in human embryonic kidney (HEK293T) cells expressing luciferase-tagged ELG1. HEK293T ELG1-luciferase reporter, luminescence, 16 h; DNA damage induced by 5-fluorouridine. Potency, µM (series often up to 46.1 µM), for inactives: at the highest dose activity change, negative = inhibition, usual class: inhibitors. actives 2.3% (n = 330,000); also: potency is read from the fitted curve at half-maximal effect; nearly all actives have a fitted effect of over 55% in size
#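 DMSO vehicle served as the neutral condition. Each well held 2,000 cells given 5-fluorouridine plus compound; after 16 hr at 37 °C/5% CO2, ONE-Glo was added and luciferase measured 30 min later.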
# Gal4-VP16 FLuc = VP16 counterscreen qHTS for inhibitors of ROR gamma transcriptional activity; Potency, µM (highest dose often 53.6 µM), without a hit: at the top dose activity, negative = inhibition, most hits filed as inhibitors; Drosophila S2 Gal4-VP16 UAS-luciferase, luminescence, 20 h; actives 3.5% (n = 310,000); AID 2546, 2010;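 also: Gal4-VP16 expression switched on by copper sulfate through the metallothionein promoter; potency is read from the fitted curve at half-maximal effect; nearly all actives have a fitted effect of over 50% in size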
# RORg inh = qHTS for inhibitors of ROR gamma transcriptional activity | AID 2551, 2010 | Drosophila S2 Gal4-RORgamma UAS-luciferase reporter, 20 h | Nuclear receptor ROR-gamma (Mus musculus), P51450 | Potency, µM (doses to about 53.6 µM), for inactives: at the highest dose activity change, negative = inhibition, hits mostly inhibitors | actives 5.4% (n = 310,000); also: potency is read from the fitted curve at half-maximal effect; nearly all actives have a fitted effect of over 60% in size
#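 Stably transfected Drosophila Schneider cells are the test system, with ROR gamma fused to Gal4 and luciferase under UAS control; luminescence is read after 20 hr of 700 uM copper sulfate induction at ambient temperature.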
# B2AR arrestin = qHTS assay of beta-arrestin-biased ligands of beta2-adrenergic receptor. beta-arrestin recruitment to beta2AR, cell-based reporter. actives 0.02% (n = 330,000). Potency, µM (top dose mostly 46.1 µM), for inactives: top-dose activation, actives largely listed as activators;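 also: potency is read from the fitted curve at half-maximal effect; 0% = DMSO controls and full agonism = EC100 isoproterenol or metaproterenol; nearly all actives have a fitted effect of over 65% in size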
# An asterisk follows results filed as active; ? = inconclusive; · = not tested or not shown; [ ] = remark or other dose. Unless noted, calls follow the shape of the dose curve; as a rule, active = well fitted curve in the direction sought with a large enough effect; inconclusive = small, poorly fitted or top-dose-only effect, or another doubt; inactive = no such curve, though single readings can be large; an effect the other way counts as inactive or inconclusive. Unless noted, % is scaled to controls: 0 for no effect and ±100 for the full control effect.
SMILES,TSHR antagonist,ELG1 repair inh,Gal4-VP16 FLuc,RORg inh,B2AR arrestin
CCNc1nc(CN2CCCCC2)nc2scc(-c3ccccc3)c12,-1,-6%,?,16µM*,0%
CN(C)CCNC(=O)c1cc(Br)ccc1Cl,2,-19%,-13%,0%,0%
O=C(NN1CCOCC1)c1cc(Cl)ccc1Cl,-28,-2%,-1%,-13%,-1%
Cc1cccc2nc(COc3ccc4ccccc4c3Br)cn12,7,?,?,8.9µM*,-1%
O=C1CC(N2CCCCC2)C(=O)N1c1ccccc1 (centres undefined),13,10%,20µM*,10µM*,0%
C=CCC(C)(NCc1ccccc1)C(=O)OCC (centres undefined),·,·,8%,2%,·
COc1cc(/C=C2\CC/C(=C\c3cc(OC)c(OC)c(OC)c3)C2=O)cc(OC)c1OC,-31,?,-7%,15%,0%
Cc1cc(NC(=O)CC2CCCC2)n(-c2nc3ccccc3[nH]2)n1,-17,23µM*,3.5µM*,1.8µM*,0%
CC(C)(C)c1ccc(C(=O)CCCN2CCC(OC(c3ccccc3)c3ccccc3)CC2)cc1,-10,·,11µM*,0%[10 µM],·
N/C(=N\OC(=O)c1ccc(Cl)c(Cl)c1)c1ccccn1,6,?,?,?,-1%
Cc1cc(C)cc(/C=C/C2OCC(O)C2Oc2ccc(C3CCCC3)cc2)c1 (centres undefined),·,·,-3%[10 µM],1%[10 µM],·
CCNc1nc(N2CCOCC2)nc(N(c2ccccc2)c2ccccc2)n1,-2,-1%,3%,42%,0%
O=C1CC(N2CCN(c3ccc(Cl)cc3)CC2)C(=O)N1c1ccc(F)cc1 (centres undefined),-15,4%,·,·,-1%
CC(=O)N(CCC(c1ccccc1)c1ccco1)Cc1cccs1 (centres undefined),-91*,-2%,-9%,6%,0%
N[C@@H](CCCCNC(=O)CCCC[C@@H]1SC[C@H]2NC(=O)N[C@H]12)C(=O)O,·,·,-7%,9%,·
Cc1cc(OCc2cc(C(=O)NC3CCC3)no2)cc(C)c1Cl,-24,5%,-19%,18%,0%
Cc1cccc(/C=N/NC(=O)c2ccc3c(c2)OCCO3)c1O,2,?,2.5µM*,3.5µM*,5%
CC(C)NS(=O)(=O)c1ccc(Oc2ncc(C(F)(F)F)cc2Cl)cc1,-3,-13%,1%,?,0%
CC(Cl)C(=O)N1c2ccccc2CCc2ccccc21 (centres undefined),-20,-14%,-2%,9%,0%
CN(C)c1cccc(C(=O)Nc2nc3ccccc3[nH]2)c1,12,?,11µM*,5µM*,0%
Cc1ccccc1NS(=O)(=O)c1cc(C(=O)NCc2ccco2)ccc1C,5,1%,1%,4%,0%
CC(C)N(C(=O)CSc1nc2ccccc2n1Cc1ccc(F)cc1)C(C)C,-21,18µM*,?,?,-1%
COc1ccc2oc(-c3ccc(NC(=O)c4ccc(N5CCOCC5)c([N+](=O)[O-])c4)cc3)nc2c1,-12,-5%,-10%,27%,0%
O=C(c1cc(COc2ccc3ncccc3c2)on1)N1CCCCCC1,-32,?,?,?,0%
CC(C(=O)Nc1ccc(O)cc1)c1cccc(C(=O)c2ccccc2)c1 (centres undefined),-10,16µM*,?,32%,-1%
SMILES,TSHR antagonist,ELG1 repair inh,Gal4-VP16 FLuc,RORg inh,B2AR arrestin
Cc1onc(-c2c(F)cccc2Cl)c1C(=O)OCC(=O)c1c[nH]c2ccccc12,-6,23µM*,?,?,0%
CCn1cc(C(=O)O)c(=O)c2cnc(N3CCN(C(=S)Nc4ccc(F)cc4)CC3)nc21,3,-1%,-9%,24%,0%
O=C(N/N=C/c1c(O)n(-c2ccc(Cl)cn2)c(=O)c2ccccc12)C1CC1,8,-21%,7.9µM*,5.6µM*,0%
COc1ccc(-c2nnc(-c3ccc(N(C)C)cc3)o2)cc1,·,·,-26%,0.79µM*,·
CCCCCCCCC(=O)N/N=C(\C)c1ccc(O)cc1O,-5,?,?,3.5µM*,-1%
CN(C)CCCn1c(=S)[nH]c2ccccc2c1=O,-5,7%,-7%,-29%,0%
COc1ccc2c(C)nc(N/C(N)=N/S(=O)(=O)c3ccc(C)cc3)nc2c1,7,?,-2%,-3%,0%
CCC(C)NC(=S)Nc1ccc(F)cc1 (centres undefined),2,?,?,10µM*,0%
CCOC(=O)C(C(C)=O)c1c(Br)c(O)c(O)c2c(C(=O)c3ccc(C)cc3)coc12 (centres undefined),-16,4.6µM*,16µM*,13µM*,6%
Clc1ncnc2scc(-c3ccccc3)c12,-18,3%,-6%,?,0%
COCCSc1ccccc1C(=O)N1CCC(Cc2ccccc2)CC1,9,23µM*,2%,0%,-1%
CC(C)(C)c1ccc(C(=O)NCCCN2CCN(CCCNC(=O)c3ccc(C(C)(C)C)cc3)CC2)cc1,23,?,13µM*,7.1µM*,-1%
CC1CCC/C(=N\NC(=S)Nc2ccccc2)C1 (centres undefined),5,?,?,7.9µM*,-1%
CC(C)C[C@H](NC(=O)[C@@H](N)Cc1ccccc1)C(=O)N[C@@H](Cc1ccccc1)C(=O)N[C@@H](CCC(N)=O)C(=O)N1CCC[C@H]1C(=O)N[C@@H](CCC(N)=O)C(=O)N[C@@H](CCCN=C(N)N)C(=O)N[C@@H](Cc1ccccc1)C(N)=O,·,·,4%,5%,·
CCOC(=O)c1c(C)n(C)c2ccc(OCC(O)CN3CCCCCC3)cc12 (centres undefined),3,2%,-9%,-35%,0%
COc1cccc2c1N(C)C(=O)CC21C=CC(=O)C=C1,·,·,-14%,?,·
COc1ccc(N(CC(=O)Nc2ccc3c(c2)OCO3)S(=O)(=O)c2ccc(C)cc2)cc1OC,-11,26µM*,-6%,5%,0%
COCCOC(=O)c1[nH]c2c(c1C)C(=O)CC(c1cc(OC)c(OC)c(OC)c1)C2 (centres undefined),-9,8.2µM*,?,?,0%
Nc1ccc(/C=C/c2ccc(N)cc2S(=O)(=O)O)c(S(=O)(=O)O)c1,·,·,-12%,25%,·
O=C(Nc1ccc(Cl)cc1)Nc1cccc(C(=O)O)c1,13,?,1.4µM*,3.2µM*,5%
CCc1ccccc1NC(=S)N(CCN1CCOCC1)Cc1ccccc1F,-1,2%,-6%,16µM*,-1%
